{
  "source": "paper PMC12431657",
  "about": "“Discovery and mechanistic insights of dibenzoylmethane as a broad spectrum inhibitor of coronavirus” (PLOS Pathogens, 2025)",
  "test_system": "HCoV-229E",
  "set-up": "species or system Huh-7; HTS, protection from HCoV-229E induced cell death, luminescent cell viability (CellCounting-Lite 2.0), inhibition rate",
  "conditions": "24 h post infection, 1 h compound pre-incubation, 10 µM, inhibitor",
  "note": "Where two headings read alike, the source gives them in different places. Hit rate of the full screen: of about 3,300 compounds, about 95 (3%) showed an effect of 50% or more. Shown is part of a subset that was picked to be rich in strong results.",
  "data": [
    {"smiles": "CC(=O)OCCC(C)CCC=C(C)C", "note": "(centres unmarked) [Citronellyl acetate]", "values": [
      {"measurement": "229E Inhibition rate", "result": 16.2, "unit": "%"}
    ]},
    {"smiles": "CCC(O)CC", "note": "[3-Pentanol]", "values": [
      {"measurement": "229E Inhibition rate", "result": 19, "unit": "%"}
    ]},
    {"smiles": "COc1cc(-c2coc3cc(O)c(OC)c(O)c3c2=O)cc(O)c1OC", "note": "[Irigenin]", "values": [
      {"measurement": "229E Inhibition rate", "result": 11.4, "unit": "%"}
    ]},
    {"smiles": "COc1cc(-c2coc3cc4c(c(O)c3c2=O)OCO4)cc(O)c1OC", "note": "[Dichotomitin]", "values": [
      {"measurement": "229E Inhibition rate", "result": 53.3, "unit": "%"}
    ]},
    {"smiles": "COc1cc(-c2coc3cc4c(c(OC)c3c2=O)OCO4)cc(OC)c1OC", "note": "[Irisflorentin]", "values": [
      {"measurement": "229E Inhibition rate", "result": 11.3, "unit": "%"}
    ]},
    {"smiles": "CO[C@@H]1[C@H](O)[C@@H](CO)O[C@H]1n1ccc(=O)[nH]c1=O", "note": "[2′-O-Methyluridine]", "values": [
      {"measurement": "229E Inhibition rate", "result": 20.9, "unit": "%"}
    ]},
    {"smiles": "Oc1ccc(C2COc3cc(O)ccc3C2)cc1", "note": "(racemic) [(±)-Equol]", "values": [
      {"measurement": "229E Inhibition rate", "result": 11, "unit": "%"}
    ]},
    {"smiles": "CC1(C)C=Cc2c(ccc3c2OC[C@@H](c2ccc(O)cc2O)C3)O1", "note": "[Glabridin]", "values": [
      {"measurement": "229E Inhibition rate", "result": 54.3, "unit": "%"}
    ]},
    {"smiles": "Oc1ccc([C@H]2COc3cc(O)ccc3C2)cc1", "note": "[(-)-(S)-Equol]", "values": [
      {"measurement": "229E Inhibition rate", "result": 8.5, "unit": "%"}
    ]},
    {"smiles": "C=C1C[C@@]23CC[C@H]4[C@@](C)(CCC[C@@]4(C)C(=O)O)[C@@H]2CC[C@@H]1C3", "note": "[Kaurenoic acid]", "values": [
      {"measurement": "229E Inhibition rate", "result": 8.8, "unit": "%"}
    ]},
    {"smiles": "CC(C)(O)CC[C@@H](O)[C@](C)(O)[C@H]1CC=C2C3=C(CC[C@@]21C)[C@@]1(C)C[C@H](O)[C@H](O)C[C@H]1C(=O)C3", "note": "[Podecdysone B]", "values": [
      {"measurement": "229E Inhibition rate", "result": 11.2, "unit": "%"}
    ]},
    {"smiles": "C[C@H](CCC(=O)O)[C@H]1CC[C@H]2[C@@H]3C(=O)C[C@@H]4C[C@H](O)CC[C@]4(C)[C@H]3CC[C@]12C", "note": "[7-Ketolithocholic acid]", "values": [
      {"measurement": "229E Inhibition rate", "result": 20.5, "unit": "%"}
    ]},
    {"smiles": "CC(=O)c1ccc(O)c(O)c1", "note": "[3',4'-Dihydroxyacetophenone]", "values": [
      {"measurement": "229E Inhibition rate", "result": 12.4, "unit": "%"}
    ]},
    {"smiles": "COc1ccc(C(C)=O)cc1O", "note": "[3-Hydroxy-4-methoxyacetophenone]", "values": [
      {"measurement": "229E Inhibition rate", "result": 50.5, "unit": "%"}
    ]},
    {"smiles": "Cc1cc(C(=O)O)ccc1O", "note": "[4-Hydroxy-3-methylbenzoic acid]", "values": [
      {"measurement": "229E Inhibition rate", "result": 61.9, "unit": "%"}
    ]},
    {"smiles": "Cc1ccc(C(=O)O)cc1C", "note": "[3,4-Dimethylbenzoic acid]", "values": [
      {"measurement": "229E Inhibition rate", "result": 23.9, "unit": "%"}
    ]},
    {"smiles": "COc1cc(C(=O)O)ccc1O", "note": "[Vanillic acid]", "values": [
      {"measurement": "229E Inhibition rate", "result": 50, "unit": "%"}
    ]},
    {"smiles": "COc1cc(C(C)=O)ccc1O", "note": "[Apocynin]", "values": [
      {"measurement": "229E Inhibition rate", "result": 5.3, "unit": "%"}
    ]},
    {"smiles": "CC(=O)c1ccc(O)c(C)c1", "note": "[4'-Hydroxy-3'-methylacetophenone]", "values": [
      {"measurement": "229E Inhibition rate", "result": 11.7, "unit": "%"}
    ]},
    {"smiles": "COC(=O)c1ccc(OC)c(O)c1", "note": "[Methyl isovanillate]", "values": [
      {"measurement": "229E Inhibition rate", "result": 12.8, "unit": "%"}
    ]},
    {"smiles": "COc1ccc(C(=O)O)cc1O", "note": "[Isovanillic acid]", "values": [
      {"measurement": "229E Inhibition rate", "result": 0, "unit": "%"}
    ]},
    {"smiles": "O=Cc1cccs1", "note": "[2-Thiophenecarboxaldehyde]", "values": [
      {"measurement": "229E Inhibition rate", "result": 6.5, "unit": "%"}
    ]},
    {"smiles": "O=C(O)C(O)Cc1ccccc1", "note": "(racemic) [DL-3-Phenyllactic acid]", "values": [
      {"measurement": "229E Inhibition rate", "result": 22.4, "unit": "%"}
    ]},
    {"smiles": "COc1cc2c(cc1O)CCN1Cc3c(ccc(OC)c3OC)C[C@@H]21", "note": "[Corypalmine]", "values": [
      {"measurement": "229E Inhibition rate", "result": 8.4, "unit": "%"}
    ]},
    {"smiles": "C=C[C@](C)(O)CC[C@H]1C(=C)CC[C@H]2C(C)(C)CCC[C@]12C", "note": "[Manool]", "values": [
      {"measurement": "229E Inhibition rate", "result": 42.5, "unit": "%"}
    ]},
    {"smiles": "CC(C)(O)CCc1c(O)cc(O)c2c(=O)c(O)c(-c3ccc(O)cc3)oc12", "note": "[Noricaritin]", "values": [
      {"measurement": "229E Inhibition rate", "result": 14.9, "unit": "%"}
    ]},
    {"smiles": "COc1ccc(-c2oc3c(CCC(C)(C)O)c(O)cc(O)c3c(=O)c2O)cc1", "note": "[Wushanicaritin]", "values": [
      {"measurement": "229E Inhibition rate", "result": 51.4, "unit": "%"}
    ]},
    {"smiles": "COc1ccc(-c2oc3c(CC=C(C)C)c(O)cc(O)c3c(=O)c2O)cc1", "note": "[Icaritin]", "values": [
      {"measurement": "229E Inhibition rate", "result": 8.6, "unit": "%"}
    ]},
    {"smiles": "COc1ccc(C2COc3cc(O[C@@H]4O[C@H](CO)[C@@H](O)[C@H](O)[C@H]4O)ccc3C2)c(O)c1OC", "note": "(some centres unmarked) [Isomucronulatol 7-O-glucoside]", "values": [
      {"measurement": "229E Inhibition rate", "result": 13, "unit": "%"}
    ]},
    {"smiles": "CC(C)=CCC/C(C)=C/C=O", "note": "[Citral]", "values": [
      {"measurement": "229E Inhibition rate", "result": 47.4, "unit": "%"}
    ]},
    {"smiles": "C=C1[C@H]2C[C@H]2[C@]2(C)Cc3occ(C)c3[C@H](O)[C@@H]12", "note": "[Lindenenol]", "values": [
      {"measurement": "229E Inhibition rate", "result": 28.5, "unit": "%"}
    ]},
    {"smiles": "CCC/C=C1\\OC(=O)C2=C1CC[C@H]1[C@H]3C=C4C(=O)O/C(=C\\CCC)[C@@]4(CC3)[C@@H]21", "note": "[Levistolide A]", "values": [
      {"measurement": "229E Inhibition rate", "result": 60.4, "unit": "%"}
    ]},
    {"smiles": "CCC/C=C1\\OC(=O)C2=C1CC[C@@H](O)[C@H]2O", "note": "[Senkyunolide H]", "values": [
      {"measurement": "229E Inhibition rate", "result": 47.8, "unit": "%"}
    ]},
    {"smiles": "CCC/C=C1\\OC(=O)C2=C1CC[C@H](O)[C@H]2O", "note": "[Senkyunolide I]", "values": [
      {"measurement": "229E Inhibition rate", "result": 43.1, "unit": "%"}
    ]},
    {"smiles": "Cc1ncc(CO)c(C(=O)O)c1O", "note": "[4-Pyridoxic acid]", "values": [
      {"measurement": "229E Inhibition rate", "result": 22.7, "unit": "%"}
    ]},
    {"smiles": "O=C(O)/C=C/c1ccccc1", "note": "[Cinnamic acid]", "values": [
      {"measurement": "229E Inhibition rate", "setting": "229E Inhibition rate, 24 h", "result": 21, "unit": "%"}
    ]},
    {"smiles": "O=C(O)[C@H](O)c1ccccc1", "note": "[D-(-)-Mandelic acid]", "values": [
      {"measurement": "229E Inhibition rate", "result": 7.5, "unit": "%"}
    ]},
    {"smiles": "O=C(O)[C@H]1O[C@@H](Oc2cc(O)c3c(=O)cc(-c4ccc(O)c(O)c4)oc3c2)[C@H](O)[C@@H](O)[C@@H]1O", "note": "[Luteolin 7-O-glucuronide]", "values": [
      {"measurement": "229E Inhibition rate", "result": 11.2, "unit": "%"}
    ]},
    {"smiles": "C[C@@H]1CC[C@]2(C(=O)O[C@@H]3O[C@H](CO)[C@@H](O)[C@H](O)[C@H]3O)CC[C@]3(C)C(=CC[C@@H]4[C@@]5(C)CC[C@H](O)[C@@](C)(CO)[C@@H]5CC[C@]43C)[C@@H]2[C@]1(C)O", "note": "[Pedunculoside]", "values": [
      {"measurement": "229E Inhibition rate", "result": 10.8, "unit": "%"}
    ]},
    {"smiles": "CC1(C)CC[C@]2(C(=O)O[C@@H]3O[C@H](CO[C@@H]4O[C@H](CO)[C@@H](O)[C@H](O)[C@H]4O)[C@@H](O)[C@H](O)[C@H]3O)CC[C@]3(C)C(=CC[C@@H]4[C@@]5(C)CC[C@H](O[C@@H]6OC[C@H](O)[C@H](O)[C@H]6O)[C@@](C)(CO)[C@@H]5CC[C@]43C)[C@@H]2C1", "note": "[Asperosaponin VI]", "values": [
      {"measurement": "229E Inhibition rate", "result": 56.6, "unit": "%"}
    ]},
    {"smiles": "C[C@@H]1O[C@@H](O[C@H]2[C@H](O)[C@@H](O)[C@H](OC[C@H]3O[C@@H](OC(=O)[C@]45CCC(C)(C)C[C@H]4C4=CC[C@@H]6[C@@]7(C)CC[C@H](O[C@@H]8OC[C@H](O)[C@H](O)[C@H]8O)[C@@](C)(CO)[C@@H]7CC[C@@]6(C)[C@]4(C)CC5)[C@H](O)[C@@H](O)[C@@H]3O)O[C@@H]2CO)[C@H](O)[C@H](O)[C@H]1O", "note": "[Hederacoside D]", "values": [
      {"measurement": "229E Inhibition rate", "setting": "229E Inhibition rate, 24 h", "result": 40.4, "unit": "%"}
    ]},
    {"smiles": "C[C@@H]1CC[C@]2(C(=O)O[C@@H]3O[C@H](CO)[C@@H](O)[C@H](O)[C@H]3O)CC[C@]3(C)C(=CC[C@@H]4[C@@]5(C)C[C@@H](O)[C@H](O)[C@@](C)(CO)[C@@H]5CC[C@]43C)[C@@H]2[C@]1(C)O", "note": "[Niga-ichigoside F1]", "values": [
      {"measurement": "229E Inhibition rate", "result": 20.4, "unit": "%"}
    ]},
    {"smiles": "C[C@@H]1O[C@@H](O[C@H]2[C@H](O[C@H]3CC[C@@]4(C)[C@@H](CC[C@]5(C)[C@@H]4CC=C4[C@@H]6CC(C)(C)CC[C@]6(C(=O)O[C@@H]6O[C@H](CO[C@@H]7O[C@H](CO)[C@@H](O)[C@H](O)[C@H]7O)[C@@H](O)[C@H](O)[C@H]6O)CC[C@]45C)[C@]3(C)CO)OC[C@H](O)[C@@H]2O)[C@H](O)[C@H](O)[C@H]1O", "note": "[Dipsacoside B]", "values": [
      {"measurement": "229E Inhibition rate", "result": 11.1, "unit": "%"}
    ]},
    {"smiles": "C[C@@H]1CC[C@]2(C(=O)O[C@@H]3O[C@H](CO)[C@@H](O)[C@H](O)[C@H]3O)CC[C@]3(C)C(=CC[C@@H]4[C@@]5(C)CC[C@H](O)[C@](C)(C(=O)O)[C@@H]5CC[C@]43C)[C@@H]2[C@]1(C)O", "note": "[Ilexsaponin A]", "values": [
      {"measurement": "229E Inhibition rate", "result": 58.5, "unit": "%"}
    ]}
  ]
}
